# In PubChem BioAssay (NCATS):
# Results filed as inconclusive are left out. Entries that show only a call come without a potency. A number with no mark means an inactive call. Activity calls are given as the source filed them. The call rests on the fitted dose curve; in most records, active means well fitted curve in the direction sought with a large enough effect; inconclusive means small, poorly fitted or top-dose-only effect, or another doubt; inactive means no such curve, though single readings can be large; an effect the other way counts as inactive or inconclusive.
# Legend:
# [1] = test system: CRL-7250; assay: Cytotoxic Profiling of Annotated Libraries Using Quantitative High-Throughput Screening (AID 1296008); details: Five cell lines viability, CellTiter-Glo ATP luminescence, 48-72 h; max response: hits give low values; further: nearly all actives have a fitted effect of over 60% in size; further: potency means the concentration at half of the fitted maximal effect
# How it was run: (§1)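 Cells exposed to compounds for 48 or 72 hr at 37 degrees Celsius. Viability read as ATP-coupled luminescence with CellTiter-Glo after 10 min at room temperature.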
# [2] = test system: HaCat; assay: as above; details: Five cell lines viability, CellTiter-Glo ATP luminescence, 48-72 h; max response: hits give low values
# How it was run: as §1
# [3] = test system: KB-3-1; assay: as above; details: Five cell lines viability, CellTiter-Glo ATP luminescence, 48-72 h; max response: hits give low values
# How it was run: as §1
# [4] = test system: NIH3T3; assay: as above; details: Five cell lines viability, CellTiter-Glo ATP luminescence, 48-72 h; max response: hits give low values
# How it was run: as §1
# [5] = test system: C33A; assay: Primary qHTS to identify gynecologic anti-cancer compounds using libraries of approved drugs and bioactive compounds (AID 1345084); details: Gynecologic cancer cell panel viability, ATPlite luminescence, 48 h; series mostly up to 57.5 µM; further: nearly all actives have a fitted effect of over 55% in size
# How it was run: (§2)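 Cytotoxicity screen measuring ATP content by luciferase luminescence. Each compound is applied at five concentrations for 48 h at 37 C with 5% CO2.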
# [6] = test system: CAOV3; assay: as above; details: Gynecologic cancer cell panel viability, ATPlite luminescence, 48 h; series mostly up to 57.5 µM
# How it was run: as §2
# [7] = test system: CASKI; assay: as above; details: Gynecologic cancer cell panel viability, ATPlite luminescence, 48 h; series mostly up to 57.5 µM
# How it was run: as §2
# [8] = test system: Es-2; assay: as above; details: Gynecologic cancer cell panel viability, ATPlite luminescence, 48 h; series mostly up to 57.5 µM
# How it was run: as §2
# [9] = test system: HeLa; assay: as above; details: Gynecologic cancer cell panel viability, ATPlite luminescence, 48 h; series mostly up to 57.5 µM
# How it was run: as §2
# [10] = test system: Hek293T; assay: as above; details: Gynecologic cancer cell panel viability, ATPlite luminescence, 48 h, control line for the selectivity index; series mostly up to 57.5 µM
# How it was run: as §2
# [11] = test system: JEG-3; assay: as above; details: Gynecologic cancer cell panel viability, ATPlite luminescence, 48 h; series mostly up to 57.5 µM
# How it was run: as §2
# [12] = test system: OV90; assay: as above; details: Gynecologic cancer cell panel viability, ATPlite luminescence, 48 h; series mostly up to 57.5 µM
# How it was run: as §2
# [13] = test system: PA-1; assay: as above; details: Gynecologic cancer cell panel viability, ATPlite luminescence, 48 h; series mostly up to 57.5 µM
# How it was run: as §2
# [14] = test system: SKOV3; assay: as above; details: Gynecologic cancer cell panel viability, ATPlite luminescence, 48 h; series mostly up to 57.5 µM
# How it was run: as §2
SMILES,max response [1],max response [2],max response [3],max response [4],Potency [5],Potency [6],Potency [7],Potency [8],Potency [9],Potency [10],Potency [11],Potency [12],Potency [13],Potency [14],Potency [1],outcome [3]
O=C(O)c1cccc(-c2ccc(-c3cn(C(=O)N4CCCCC4Cc4ccccc4)nn3)cc2)c1 (stereo not drawn),0.106%,-16.1%,9.26%,-1.06%,inactive,inactive,inactive,inactive,inactive,inactive,inactive,inactive,inactive,inactive,,
O=C(NC[C@H](O)CN1CCc2ccccc2C1)c1ccnc(NC2CCC2)c1,-5.29%,-27.8%,-4.24%,-20.6%,inactive,inactive,inactive,inactive,inactive,inactive,inactive,,inactive,inactive,,
Cc1ccc(C(C)C)c(O[C@@H]2O[C@H](CO)[C@@H](O)[C@H](O)[C@H]2O)c1,,-17.5%,-7.27%,2.1%,inactive,inactive,inactive,inactive,inactive,inactive,inactive,inactive,inactive,inactive,16.1 µM (active),
COc1ccc(C2(N(C)C(=O)c3ccc(NC(=O)c4ccco4)cc3)CCOCC2)cc1,-25.1%,-27.5%,-3.65%,-15.7%,inactive,,inactive,inactive,inactive,inactive,inactive,inactive,inactive,,,
CC1(CO)CC(O)[C@]2(C(=O)O)CCC34CC3(C=CC3[C@]5(C)C(CC[C@]34C)C(C)(CO)[C@@H](O)[C@H](O)[C@@H]5O)C2C1 (stereo partly drawn),-11.7%,-0.72%,,-3.3%,inactive,inactive,inactive,inactive,inactive,inactive,inactive,inactive,,inactive,,inactive
C=CC(C)(O)CC[C@@H]1[C@@]2(C)CCCC(C)(C)C2CC[C@@]1(C)O (stereo partly drawn),-17.3%,-28.7%,-9.76%,-17%,inactive,,inactive,inactive,inactive,inactive,inactive,inactive,inactive,,,
